Shown are actives, neighbours in structure and some others; about 1.7% of the full set was active somewhere.
USP1 inh = USP1/UAF1 (human) deubiquitinase inhibition | hit rate 0.23% among 390,000 | Potency, µM (highest dose often 57.1 µM), without a hit: top-dose activity change, negative = inhibition, usual class: inhibitors | O94782 | recombinant USP1/UAF1, Ub-Rhodamine cleavage fluorescence; active means well fitted inhibition curve with a large enough effect; inconclusive means small, poorly fitted or top-dose-only effect; inactive means no such curve, though single readings can be large or run the other way; further: potency means the concentration at half of the fitted maximal effect; nearly all actives have a fitted effect of over 60% in size
Target sequence (O94782 whole entry, looked up): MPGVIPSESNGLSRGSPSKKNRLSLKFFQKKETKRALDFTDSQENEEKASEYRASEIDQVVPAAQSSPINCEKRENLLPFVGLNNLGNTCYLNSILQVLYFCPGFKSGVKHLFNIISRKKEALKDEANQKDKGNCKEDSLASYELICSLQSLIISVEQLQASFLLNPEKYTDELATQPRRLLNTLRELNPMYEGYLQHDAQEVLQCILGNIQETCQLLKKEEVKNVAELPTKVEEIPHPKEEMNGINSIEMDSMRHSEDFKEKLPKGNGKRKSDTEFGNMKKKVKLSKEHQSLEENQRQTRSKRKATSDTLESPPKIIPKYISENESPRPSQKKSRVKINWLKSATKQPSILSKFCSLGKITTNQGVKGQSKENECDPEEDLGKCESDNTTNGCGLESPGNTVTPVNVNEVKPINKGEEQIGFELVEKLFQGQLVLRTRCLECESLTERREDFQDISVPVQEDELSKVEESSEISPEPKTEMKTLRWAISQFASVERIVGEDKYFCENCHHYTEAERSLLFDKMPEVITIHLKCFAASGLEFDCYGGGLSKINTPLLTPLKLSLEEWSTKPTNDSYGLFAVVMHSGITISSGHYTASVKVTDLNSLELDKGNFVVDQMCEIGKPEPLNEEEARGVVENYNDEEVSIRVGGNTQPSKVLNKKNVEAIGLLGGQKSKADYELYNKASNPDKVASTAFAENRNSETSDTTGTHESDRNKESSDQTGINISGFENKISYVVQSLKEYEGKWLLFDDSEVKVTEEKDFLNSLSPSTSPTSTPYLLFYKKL
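1 nM enzyme complex + cpd, 15 min RT; start with Ub-Rho 150nM final; kinetic fluorescence ex 480/em 540, 6 reads q60 s. Buffer 50mM HEPES pH 7.8, 0.5mM EDTA, 0.1 mg/ml BSA, 1mM TCEP, 0.01% Tween-20.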
KCNH2 WT inh = blocks the wildtype human KCNH2 potassium channel; U2OS, BacMam KCNH2, thallium flux FluxOr; active compounds read low; activity change, % at 1.84 µM; hit rate 0.37% among 340,000; AID 720551;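 active means maximum activity change below -70%; inconclusive means maximum activity change between -70% and -50%; inactive means maximum activity change above -50%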
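U2OS cells were transduced with wild-type KCNH2 virus (2.03 x 10^8 / mL) for 4 h at room temperature, then cultured overnight at 37 C. Thallium flux was read with FluxOr dye. Rate constants were normalized to DMSO controls.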
FBPA coupling cs = coupling enzyme interference in Giardia aldolase counter-screen; hit rate 0.67% among 290,000; coupling enzyme system counterscreen, AmpLite Red fluorescence; activity change, negative = inhibition, % at 58.2 µM, hits read low; in the data active means activity change below about -30%
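Coupling enzymes only (glyceraldehyde-3-phosphate) + compound, at 57.5 uM final, 10 min RT; add substrate/coupling/AmpLite Red mix, 20 min RT; fluorescence ex 525/em 598 nm. Actives flag coupling-system interference.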
KCNH2 3.1 block = inhibitors of human KCNH2 3.1 potassium channel isoform | activity change, % (tested at about 1.8 µM) | hit rate 0.95% among 340,000 | AID 720553 | U2OS KCNH2 3.1, thallium flux FluxOr; active compounds read low;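 active means maximum activity change below -70%; inconclusive means maximum activity change from -70% to -50%; inactive means maximum activity change above -50%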;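 further: thallium influx rate constant from kinetic fluorescence after stimulation buffer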
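Thallium flux read-out: FluxOr dye with Red40 quencher in HBSS/HEPES, 45 min at RT. Rate constants from kinetic reads were normalized to positive and negative DMSO controls. Cells: U2OS virally expressing the 3.1 isoform.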
Giardia killer = kills Giardia lamblia. activity change, % at 7.66 µM, hits read low. hit rate 0.15% among 340,000. Giardia lamblia trophozoite viability; in the data active means activity change below about -80%; inconclusive means between about -30% and that limit;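 further: parasites exposed to compound for two days anaerobically before the ATP read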
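Trophozoites 100 cells/well + cpd; 48 hrs, 37 deg C, anaerobic. ATPLite 1-Step added, 15-30 min RT, luminescence read (ATP-based viability).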
* = called active by the depositor; ! = not confirmed by another sample. On the % scale 0 is the no-effect control and ±100 the full control effect.

Screening COc1ccc(C2CC(O)(c3ccccc3)Oc3cc(OC)c(OC)c(OC)c32)cc1 (configuration not stated) returned USP1 inh -29%, KCNH2 WT inh 8, FBPA coupling cs -39*!, KCNH2 3.1 block 8 and Giardia killer -9.
For O=C(CCCCCBr)N1CCC(CC2CC(c3ccc(Cl)cc3)=NO2)(C(=O)NCC2CCCCC2)CC1 (configuration not stated) the results were USP1 inh -20%, KCNH2 WT inh -95*, FBPA coupling cs 2, KCNH2 3.1 block inconclusive and Giardia killer -21.
For O=C(c1ccc(-c2nc3ccccc3s2)s1)N1CCOCC1 the results were USP1 inh -16%, KCNH2 WT inh -12, FBPA coupling cs -1, KCNH2 3.1 block 15 and Giardia killer -84*.
Cc1oc2c(c1C(=O)NCc1ccccc1F)C1=NCCN1C=N2 was read as USP1 inh 3%.
`Cc1ccc2c(c1)N(C(=O)CCC(=O)NCCCN1CCOCC1)CCO2` gave USP1 inh -13%, KCNH2 WT inh -4, FBPA coupling cs 3, KCNH2 3.1 block -128* and Giardia killer -23.
For O=[N+]([O-])c1ccc(NC2CCN(Cc3ccccc3)CC2)c([N+](=O)[O-])c1 the results were USP1 inh -10%, KCNH2 WT inh -74*, FBPA coupling cs 2, KCNH2 3.1 block -96* and Giardia killer 19.
`CCC(Cc1ccccc1)NC(=O)Cn1ncc2ccsc2c1=O` (configuration not stated) gave USP1 inh -2%, KCNH2 WT inh 7, FBPA coupling cs -1, KCNH2 3.1 block -110* and Giardia killer -16.
`CCOC(=O)C(C)Sc1ccc2nnc(-c3ccc(OCC)cc3)n2n1` (configuration not stated) gave Giardia killer -8.
For Cc1ccc(C2c3[nH]c4ccccc4c3C[C@H]3C(=O)N(c4ccccc4C(=O)NCCCN4CCOCC4)C(=O)N23)cc1 (some centres not stated) the results were USP1 inh -27%, KCNH2 WT inh -4, FBPA coupling cs 0, KCNH2 3.1 block -24 and Giardia killer -27.
Screening Cc1ccc(C(OCC(O)CNCc2ccc(F)cc2)c2ccccc2)cc1 (configuration not stated) returned USP1 inh 4%, KCNH2 WT inh -79*, FBPA coupling cs 1, KCNH2 3.1 block -106* and Giardia killer 30.
Screening O=C1Cc2ccccc2Sc2cc(OCCCN3CCCCC3)ccc21 returned USP1 inh -21%, KCNH2 WT inh 2, FBPA coupling cs -16, KCNH2 3.1 block -47 and Giardia killer -15.
For COc1ccc(-n2nc(C(=O)NCC(=O)NCCCN3CCC(C)CC3)c3ccccc3c2=O)cc1Cl the results were USP1 inh -12%, KCNH2 WT inh 11, FBPA coupling cs 0, KCNH2 3.1 block -17 and Giardia killer 11.
CC1=CC(=Nc2c(C)n(C)n(-c3ccccc3)c2=O)C=C(C)C1=O was read as USP1 inh -16%, KCNH2 WT inh 3, FBPA coupling cs -48*, KCNH2 3.1 block 0 and Giardia killer -12.
For CC(C)(C)c1ccc(Oc2ccc(NC(=O)CCC(=O)OCC(=O)c3ccccc3)cc2)cc1 the results were USP1 inh -16%.
CCCCNc1c(-c2cccc(-c3cc(C(C)=O)cs3)c2)nc2cc(C)ccn12 was read as USP1 inh 6%, KCNH2 WT inh -19, KCNH2 3.1 block -71* and Giardia killer 71.
For S=C(Nc1ccc2cn[nH]c2c1)Nc1ccccc1Cl the results were USP1 inh -18%, KCNH2 WT inh -9, FBPA coupling cs -47*, KCNH2 3.1 block 9 and Giardia killer 4.
N#C/C(=C\c1ccc(-c2ccc(F)cc2)o1)C(=O)Nc1nc(-c2cccs2)cs1 was read as USP1 inh -11%, KCNH2 WT inh 13, FBPA coupling cs -1, KCNH2 3.1 block 13 and Giardia killer -17.
Screening CSc1nsc(/C=C/Nc2ccc(O)cc2C)c1C#N returned USP1 inh inconclusive, KCNH2 WT inh -3, FBPA coupling cs -33*, KCNH2 3.1 block -8 and Giardia killer 8.
Screening COC(=O)CCC(=O)OC1(C)C(=O)C=C2C=C(C3CC3)N(Cc3ccccc3)C=C2C1=O (configuration not stated) returned USP1 inh inconclusive, KCNH2 WT inh -15, FBPA coupling cs 2, KCNH2 3.1 block -10 and Giardia killer -13.
For O=C(Nc1ncc([N+](=O)[O-])s1)c1ccccc1Br the results were USP1 inh -1%, KCNH2 WT inh 1, FBPA coupling cs -3, KCNH2 3.1 block -47 and Giardia killer -93*.
Screening CCN1CCN(C(=O)c2ccc(-c3nc4ccccc4s3)s2)CC1 returned USP1 inh 1%, KCNH2 WT inh 35, FBPA coupling cs -1, KCNH2 3.1 block 11 and Giardia killer 6.
Screening OCC1(CCc2ccccc2)CCCN(C/C=C/c2ccccc2)C1 (configuration not stated) returned USP1 inh -8%, KCNH2 WT inh -12, FBPA coupling cs 0, KCNH2 3.1 block inconclusive and Giardia killer 12.
For CC(=O)Nc1ccc(/C=C/C(=O)c2ccc(-n3nncc3-c3ccccc3)cc2)cc1 the results were Giardia killer -4.
For Cc1cnc([N+](=O)[O-])n1CCOC(=O)NC(=O)c1c(F)cccc1F the results were USP1 inh -7%, KCNH2 WT inh -1, FBPA coupling cs 0, KCNH2 3.1 block 29 and Giardia killer inconclusive.
Screening CC(C)(C)N1C(=O)[C@H]2[C@@H](c3ccc(Br)cc3)N3C(=O)N(c4cccc(F)c4)C(=O)[C@@]3(Cc3ccccc3)[C@H]2C1=O returned USP1 inh inconclusive, KCNH2 WT inh -1, KCNH2 3.1 block 0 and Giardia killer 4.
Screening O=C(Nc1ccc([N+](=O)[O-])cc1)C(c1ccccc1)c1ccccc1 returned USP1 inh -20%, KCNH2 WT inh 7 and KCNH2 3.1 block -79*.
Screening Cc1ccccc1C1CC(=O)Oc2ccc(O)cc21 (configuration not stated) returned FBPA coupling cs -2.
`NC(=O)CC(NC(=O)c1ccccc1)c1ccc(N2CCN(c3ccccn3)CC2)c([N+](=O)[O-])c1` (configuration not stated) gave USP1 inh -18%, KCNH2 WT inh -7, FBPA coupling cs 0, KCNH2 3.1 block -130* and Giardia killer 21.
For N#C/C(=C/c1ccc(N2CCOCC2)o1)c1ccc(Br)cc1 the results were USP1 inh 107%, KCNH2 WT inh -9, KCNH2 3.1 block -10 and Giardia killer 10.
For COc1cc2c(cc1OC)C1O[C@](c3ccsc3)(C2)OC2=C1C(=O)CC(C)(C)C2 the results were FBPA coupling cs -3.
`N#Cc1cc([N+](=O)[O-])ccc1N1CCN(c2ccccc2O)CC1` gave USP1 inh -14%, KCNH2 WT inh 0, FBPA coupling cs 0, KCNH2 3.1 block 2 and Giardia killer 1.
Screening NC(=S)N/N=C/c1cccc(/C=N/NC(N)=S)c1 returned USP1 inh -12%, KCNH2 WT inh -3, FBPA coupling cs 1, KCNH2 3.1 block -128* and Giardia killer 9.
Screening COc1cc(-n2cnnn2)ccc1S(=O)(=O)N1CCOCC1 returned USP1 inh -10%, KCNH2 WT inh -106*, FBPA coupling cs 4, KCNH2 3.1 block -144* and Giardia killer -15.
